A selection: hits, their analogues and other compounds. The true share with any hit is near 2.8%.
HTRA1 inh = HTRA1 serine protease inhibitors, primary screen, biochemical, fluorescence polarization, HTS; Q92743; recombinant HTRA1, FP-rhodamine activity-based probe; inhibition, % at 5.96 µM; actives 0.5% (n = 340,000); in the data active = inhibition above about 36%;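 note: 0% = enzyme with DMSO and 100% = wells lacking enzyme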
pPAFAH FP inh = pPAFAH enzyme inhibitors, primary screen, biochemical, fluorescence polarization, human | Platelet-activating factor acetylhydrolase (Homo sapiens), Q13093 | recombinant pPAFAH, FP-rhodamine probe fluorescence polarization | inhibition, % at 3.39 µM | actives 1.5% (n = 330,000);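 active = inhibition above the mean inhibition across the screen plus 3 SD, cut at about 25% in these data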;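 note: inhibitors block binding of the rhodamine activity-based probe so polarization drops; 0% = enzyme with DMSO and 100% = wells lacking pPAFAH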
PAFAH1B2 inh = PAFAH1B2 enzyme inhibitors, primary screen, biochemical, fluorescence polarization, human. Platelet-activating factor acetylhydrolase IB subunit alpha2 (Homo sapiens), P68402. recombinant PAFAH1B2, FP-rhodamine activity probe. inhibition, % at 3.39 µM. actives 1.2% (n = 340,000);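 active = inhibition above the mean of all tested compounds plus 3 SD, cut at about 24% in these data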;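 note: 0% = enzyme with DMSO and 100% = wells lacking PAFAH1B2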
Target sequence (P68402 whole entry, looked up): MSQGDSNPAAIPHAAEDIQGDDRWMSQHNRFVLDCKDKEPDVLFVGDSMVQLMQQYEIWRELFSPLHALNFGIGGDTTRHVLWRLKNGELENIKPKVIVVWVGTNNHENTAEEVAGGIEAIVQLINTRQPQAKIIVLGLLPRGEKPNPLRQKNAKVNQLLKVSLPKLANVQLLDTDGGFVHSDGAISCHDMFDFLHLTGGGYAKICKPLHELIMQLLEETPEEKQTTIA
PAFAH1B3 inh = PAFAH1B3 enzyme inhibitors, primary screen, biochemical, fluorescence polarization, human; actives 0.28% (n = 340,000); inhibition, % at 3.39 µM; recombinant PAFAH1B3, FP-rhodamine probe;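 active = inhibition above the screen-wide average of all tested compounds plus 3 SD, cut at about 25% in these data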;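 note: 0% = enzyme with DMSO only and 100% = wells lacking PAFAH1B3 protein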
Target sequence (Q15102 whole entry, looked up): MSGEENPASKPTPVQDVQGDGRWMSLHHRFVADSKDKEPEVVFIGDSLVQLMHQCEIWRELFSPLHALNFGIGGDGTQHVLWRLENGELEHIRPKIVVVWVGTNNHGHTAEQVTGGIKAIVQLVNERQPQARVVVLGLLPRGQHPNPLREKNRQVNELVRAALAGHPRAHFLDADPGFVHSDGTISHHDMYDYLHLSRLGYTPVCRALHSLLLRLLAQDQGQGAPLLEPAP
DAGLB inh = DAGLB lipase inhibitors, primary screen, biochemical, fluorescence, HTS; HEK293T DAGLB membrane lysate, EnzChek fluorogenic substrate; actives 0.059% (n = 340,000); inhibition, % at 5.17 µM; Diacylglycerol lipase-beta (Homo sapiens), Q8NCG7; in the data active = inhibition above about 34%;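 note: 0% = enzyme with vehicle and 100% = wells lacking enzyme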
PAFAH2 FP inh = PAFAH2 enzyme inhibitors, primary screen, biochemical, fluorescence polarization, human; recombinant PAFAH2, FP-rhodamine activity probe; inhibition, % at 3.39 µM; actives 0.99% (n = 340,000); AID 492956, 2010;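 active = inhibition above the mean over all tested compounds plus 3 SD, cut at about 30% in these data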;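 note: inhibitors block probe labeling of enzyme so polarization drops; 0% = enzyme with DMSO and 100% = wells lacking PAFAH2 protein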
* = called active by the depositor; / = not tested or not shown; ! = not active in a repeat.

SMILES	HTRA1 inh	pPAFAH FP inh	PAFAH1B2 inh	PAFAH1B3 inh	DAGLB inh	PAFAH2 FP inh
CN(C)c1ccc(C(=O)OCC(=O)N2CCCC2)cc1	9	8	-5	-3	-1	26
O=C(N/N=C/c1ccccn1)c1sc2ccccc2c1Cl	3	10	9	7	-1	6
Cc1ccc(SCC(=O)N2N=CCC2c2ccccc2)cc1 (stereo not drawn)	0	2	11	1	-3	0
CCc1cccc(NS(=O)(=O)c2ccc3c(c2)N(C)CCO3)c1	-8	30*	5	2	-4	7
Cc1cccc(N/N=C(\C#N)S(=O)(=O)C(C)(C)C)c1	-2	12	7	3	-1	-2
CCOC(=O)c1ccc(NC(=O)N2CCc3ccccc3C2)cc1	-17	5	4	0	-6	1
CCc1cc(C(=O)O)c(NC(=O)/C=C/c2ccc(OC)c(OC)c2)s1	-2	19	25*	6	3	9
CCOc1ccccc1-c1nc(-c2cc3ccccc3nc2OC)no1	-36	2	-8	0	-17	-7
CC(C)CNC(=O)c1cccc(NC(=O)CSc2ccc(Cl)cc2)c1	-17	3	30*	7	-1	-3
CC(NS(=O)(=O)c1ccc2c(c1)C(C)(C)C(=O)N2C)c1ccccc1 (stereo not drawn)	2	-5	3	3	2	0
Cc1c2ccccc2nc2ccccc12	8	0	5	3	10	3
CCc1cc(=O)oc2cc(C)cc(OCC(=O)NCc3ccncc3)c12	3	3	1	6	-1	-4
COc1ccc2[nH]cc(CCNC(=O)COc3ccc4ccc(=O)oc4c3)c2c1	-1	-1	5	4	-1	0
N#CCC(=O)Nc1ccc(C(=O)NCCC(c2ccccc2)c2ccccc2)cc1	-54	34*	-7	-9	1	-13
O=C(NNC(=O)c1ccccc1C(=O)O)c1ccc(S(=O)(=O)N2CCCCC2)cc1	0	/	7	-7	-3	10
Cc1ccc(NS(=O)(=O)c2ccc3c(c2)N(C)CCO3)cc1	0	28*	11	-1	0	4
COc1cc(/C=N/N(c2ccccc2)c2ccccc2)ccc1O	31	27*	6	12	0	-1
COc1ccc(CNC(=O)COC(=O)c2ccc3c(c2)OCCO3)cc1	-1	3	-3	6	-3	7
COc1ccc(S(=O)(=O)Nc2ccc3c(c2)C(=O)N([C@H](C)CO)C[C@H](C)[C@@H](CN(C)S(=O)(=O)c2ccc(F)cc2)O3)cc1	-20	6	29*	2	-1	1
O=C(Nn1nnnc1Nc1ccccc1)C12CC3CC(CC(C3)C1)C2	-3	5	27*	3	3	4
COc1ccccc1CNC(=O)c1cc(C(=O)CC(C)C)c[nH]1	-1	0	4	4	-1	-3
CCCN(C(=O)CSc1cc(-c2ccccc2)c2ccc(OC)cc2n1)C1CCS(=O)(=O)C1 (stereo not drawn)	-22	25*	0	6	-1	-14
COCCCNC(=O)c1cc2cc(Br)ccc2oc1=O	-3	0	4	6	0	-3
CCc1noc(C)c1C(=O)OCC(=O)N(C)c1c(N)n(Cc2ccccc2)c(=O)[nH]c1=O	5	0	-2	3	2	6
CCOc1ccc(Br)cc1C1=NN(C(C)=O)C(c2ccc([N+](=O)[O-])s2)O1 (stereo not drawn)	30	/	10	17	0	39*
SMILES	HTRA1 inh	pPAFAH FP inh	PAFAH1B2 inh	PAFAH1B3 inh	DAGLB inh	PAFAH2 FP inh
CCCCCC#CCC#CCC#CCC#CCCCC(=O)O	/	61*	/	/	/	/
CCN(CC(=O)Nc1c(F)cccc1F)C(=O)Cn1[nH]c(=O)c2ccccc2c1=O	0	3	3	9	2	-2
O=C(NNC(=O)c1ccccc1F)c1cccc(-n2cccc2)c1	4	26*	2	0	-1	13
O=C(CCNC(=O)c1ccc([N+](=O)[O-])cc1)Nc1cccc(S(=O)(=O)N2CCOCC2)c1	2	0	5	9	5	-7
CCN(CC)S(=O)(=O)c1cccc(C(=O)NCCc2ccccc2)c1	1	-6	1	-16	0	-3
O=C1C(SCCO)=C(SCCO)C(=O)c2ccccc21	22	4	46*	47*	-8	50*
CN1CCN(S(=O)(=O)c2ccc(Cl)cc2)CC1	-3	-9	25*!	11	1	-1
O=C(O)c1[nH]c2ccc(Cl)cc2c1CC(=O)N1CCN(c2ccccc2)CC1	-8	5	25*	6	4	7
O=C(Nc1ccc(S(=O)(=O)NC2=NCCCCC2)cc1)c1ccccc1Cl	2	0	-1	4	-1	2
O=C(Nc1cc(S(=O)(=O)N2CCCCC2)ccc1Cl)c1ccccc1NS(=O)(=O)c1ccc(F)cc1	-59	22	30*	18	10	2
Cc1ccc(S(=O)(=O)Nc2nc(-c3ccccc3)cs2)cc1	-4	15	3	8	7	3
CCOC(=O)N1CCN(S(=O)(=O)c2ccc(C(=O)NNc3nc4cc(C)cc(C)c4s3)cc2)CC1	50*	28*	2	16	5	14
Cc1ccc(NS(=O)(=O)c2ccc(CCC(=O)NCCCOC(C)C)cc2)cc1	-3	26*	4	6	0	2
COc1cccc(/C=N/Nc2snc(SC)c2C#N)c1O	6	29*	15	14	1	33*
C=CCSc1nc(=O)n2ccc(C)cc2n1	-5	27*	-3	3	2	15
O=C(O)c1cc(O)c2c(c1)[C@@H]([C@H]1c3cc(C(=O)O)cc(O)c3C(=O)c3c(O[C@@H]4O[C@H](CO)[C@@H](O)[C@H](O)[C@H]4O)cccc31)c1cccc(OC3O[C@H](CO)[C@@H](O)[C@H](O)[C@H]3O)c1C2=O (stereo partly drawn)	26	97*	78*	76*	5	86*
Cc1nc2c(=O)[nH]c(=S)[nH]c2[nH]c1=O	5	/	7	27*	1	45*
Cc1ccc(/C(O)=C/C(=O)C(=O)NNC(=O)C(O)(c2ccccc2)c2ccccc2)cc1	22	14	2	11	13	4
O=C(NCC(=O)c1ccccc1)OCc1ccc([N+](=O)[O-])cc1	1	0	7	2	0	-2
O=c1ccc(NS(=O)(=O)c2ccccc2)cn1Cc1ccc(Cl)c(Cl)c1	1	26*	15	9	6	5

Screening data from PubChem BioAssay.
